PubChem BioAssay AID540336 (Broad Institute, 2011)
Values joined by “and” are separate entries in the source; they are usually repeats but may differ in a detail not shown here. Equal entries are not always repeated. Out of some 330,000 compounds screened, about 520 (0.16%) were called active.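 Rule for the calls: active = inhibition of at least 50% in every replicate; inconclusive = best replicate reaches 50% inhibition but some replicates fall short; inactive = the rest.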 The list comes from a sample in which actives are over-represented; it also holds similar structures and randomly drawn compounds. A structure can be active in one record and inactive in another.

molecular target: Histone acetyltransferase RTT109 (Candida albicans (strain SC5314 / ATCC MYA-2876)) (UniProt Q5AAJ8); assay: inhibitors of C. albicans Rtt109/Vps75 HAT, primary screen, biochemical, ThioGlo CoA-SH fluorescence, plate reader (AID 540336); conditions: purified Rtt109/Vps75, ThioGlo CoA-SH fluorescence, 4 h; at 34.9 µM; stronger effect = higher value
Sequence (Q5AAJ8 whole entry, looked up): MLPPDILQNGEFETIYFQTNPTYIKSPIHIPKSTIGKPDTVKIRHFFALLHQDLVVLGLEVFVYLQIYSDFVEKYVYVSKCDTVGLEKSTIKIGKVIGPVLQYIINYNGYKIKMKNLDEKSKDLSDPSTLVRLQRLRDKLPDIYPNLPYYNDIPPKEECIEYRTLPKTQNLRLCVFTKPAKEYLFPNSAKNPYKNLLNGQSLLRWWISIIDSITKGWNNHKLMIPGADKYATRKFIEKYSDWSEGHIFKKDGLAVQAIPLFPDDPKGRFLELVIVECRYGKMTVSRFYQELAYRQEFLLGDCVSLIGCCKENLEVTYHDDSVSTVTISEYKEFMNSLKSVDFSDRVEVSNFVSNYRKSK

Row | SMILES | inhibition
1 | Nc1cc2c(cc1Br)-c1ccc(F)cc1C2=O | -11.8% (inactive)
2 | CCN(CC)CCOc1ccc2c(c1)C(=NNC(=O)c1ccccn1)c1cc(OCCN(CC)CC)ccc1-2 | 72.5% (active)
3 | O=C(NC(Cc1ccccc1)C(=O)N1CCCC(C(F)(F)F)C1)c1ccccc1 (stereo not given) | 8.65% (inactive)
4 | CCCCN(C(=O)CSCc1ccc(C)cc1)c1c(N)n(Cc2ccccc2)c(=O)[nH]c1=O | -4.15% (inactive)
5 | C=CCNC(=O)C12CC3CC(C1)CC(C(=O)NCC=C)(C3)C2 | -14.4% (inactive)
6 | NC(=O)c1ncn([C@@H]2O[C@H](CNCc3cnc(N4CCOCC4)s3)[C@@H](O)[C@H]2O)n1 | 0.868% (inactive)
7 | O=C(CCN1C(=O)/C(=C/c2cccs2)SC1=S)NNC(=O)c1cccc(O)c1 | 2.35% (inactive)
8 | NNc1cccc(C=Cc2ccccc2)cc1=O | 9.21% (inactive)
9 | COc1ccccc1NC(=O)/C=C/C(N)=O | 121% (active)
10 | CCSc1nc2sc3c(c2c(=O)n1-c1ccc(C)cc1)CCN(C)C3 | 8.04% (inactive)
11 | COCCN(C(=O)C(C)N1C(=O)c2ccccc2C1=O)c1c(N)n(CC(C)C)c(=O)[nH]c1=O (stereo not given) | -5.79% (inactive)
12 | COc1ccc(N(C(=O)c2cccnc2)S(=O)(=O)c2ccc(OC)c(OC)c2)cc1 | -7.79% (inactive)
13 | COc1ccc(-c2ccc3c(c2)[C@@H]2C[C@H](N(C)S(=O)(=O)c4ccccc4)[C@H]([C@H](C)O)C(=O)N2CC3)cc1 | -7.44% (inactive)
14 | CCOC(=O)C1CCCN(C(=O)C2CCN(S(=O)(=O)c3ccc(Cl)c(C(F)(F)F)c3)CC2)C1 (stereo not given) | 10.8% (inactive)
15 | O=C(CNC(=O)c1ccccc1F)OCC(=O)c1c[nH]c2ccccc12 | 3.64% (inactive)
16 | Cc1ccc(S(=O)(=O)N2CCN(C(=O)COC(=O)/C=C/c3cccc(Cl)c3)CC2)c(C)c1 | 5.03% (inactive)
17 | CC(C)=CCc1ccc(O)c(=O)cc1C(C)C | 6.99% (inactive)
18 | C=CCOC(=O)N1CCC2CC1c1cc(-c3ccc(OC)cc3)ccc12 (stereo not given) | -3.1% (inactive)
19 | C=CCN1C=C(C(=O)c2ccccc2)C(=O)CC1 | 9.46% (inactive)
20 | Cc1ccc(S(=O)(=O)c2cc3c(=O)n4cccc(C)c4nc3n(CCc3ccccc3)c2=N)cc1C | 0.852% (inactive)
21 | COc1cc2c(cc1O)C(SC)=NC(C)(C)C2 | 85% (active)
22 | Cc1cc(C)c2c(NC(=O)C3CC3)nn(C)c2n1 | -4.52% (inactive)
23 | CCN(CC)S(=O)(=O)c1cccc(NC(=O)c2ccc(S(=O)(=O)N3CCCC3)cc2)c1 | -3.62% (inactive)

Row | SMILES | inhibition
24 | O=C(OCCOc1ccccc1Cl)c1cc(S(=O)(=O)N2CCCCC2)ccc1N1CCOCC1 | 2.25% (inactive)
25 | Oc1c(CN2CCCC2)cc(COCc2ccccc2)c2cccnc12 | -7.26% (inactive)
26 | CCCCN1CC(CO)Oc2cccc(F)c2S1(=O)=O (stereo not given) | -0.514% (inactive)
27 | COc1cccc2sc(N(CCCN(C)C)C(=O)C(c3ccccc3)c3ccccc3)nc12 | -2% (inactive)
28 | Cc1ccc(Cn2c(C)c3cnn(CC(=O)NCCN4CCOCC4)c(=O)c3c2C)cc1 | 4.07% (inactive)
29 | COc1ccc(/C=C2\SC(=O)N(CCC(=O)NC3CCS(=O)(=O)C3)C2=O)cc1 (stereo not given) | 11.3% (inactive)
30 | O=C(c1cccnc1)N(c1cc2sc(=O)oc2c2ccccc12)S(=O)(=O)c1ccccc1 | 101% (active)
31 | CC(C)(C)OC(=O)N1CCC(C(=O)Nc2cccc(C(=O)NCCc3ccccc3)c2)CC1 | 15.4% (inactive)
32 | COc1ccc(CCNC(=O)COC(=O)c2cnc(Cl)c(Cl)c2)cc1 | 9.18% (inactive)
33 | Cc1ccc(C(=O)CSc2ccccc2C(=O)O)cc1 | -2.24% (inactive)
34 | O=C(OC12CC3CC(CC(C3)C1)C2)c1ccc(NCc2cc(O)ccc2O)cc1 | -1.56% (inactive)
35 | COc1ccc2c(c1)c(=Cc1ccc(N(C)C)cc1)c1cc(-c3ccccc3)[n+](C)n12 | 14.8% (inactive)
36 | O=C(CC(=O)c1cccnc1)c1ccccc1 | 5.8% (inactive)
37 | CCC1([N+](=O)[O-])COC(c2ccc(C)cc2)OC1 (stereo not given) | -3.32% (inactive)
38 | Cc1c(CCOC(=O)CC23CC4CC(CC(C)(C4)C2)C3)sc[n+]1Cc1ccc([N+](=O)[O-])cc1 | 64.3% (active) and -8% (inactive)
39 | CCN(Cc1cc2cc(C)ccc2[nH]c1=O)S(=O)(=O)c1ccccc1 | 6.13% (inactive)
40 | CCN(CC)CCCC(C)n1c2nc(=O)[nH]c(=O)c-2nc2cc(Cl)ccc21 (stereo not given) | 1.9% (inactive)
41 | O=c1nc(NO)ccn1C1CCCO1 (stereo not given) | -2.47% (inactive)
42 | OCC1(CO)CC2(C1)CC(CO)(CO)C2 | -0.212% (inactive)
43 | CC/C(=C\c1ccc(Cl)cc1)c1ccncc1 | -6.6% (inactive)
44 | COc1cccc2sc(N(CCCN(C)C)C(=O)CCS(=O)(=O)c3ccccc3)nc12 | 83.9% (active)
45 | S=C(Nc1ccccc1)Nc1ccc2ccccc2c1 | 0.68% (inactive)
